Source: PubChem BioAssay (NCATS)
Several values for one entry are separate records, joined by “and”; a condition that tells them apart may be missing. Equal entries are not always repeated. Results filed as inconclusive are left out. Entries that show only a call come without a potency. Values without a mark were called inactive. Activity calls are given as the source filed them. Unless noted, calls follow the shape of the dose curve; as a rule, active = well fitted curve in the direction sought with a large enough effect in the repeat runs; inconclusive = weak or mixed curves; inactive = no such curve, though single readings can be large; an effect the other way counts as inactive or inconclusive.

Assays:
[1] = Cell Viability qHTS for small molecule stabilizers of the endoplasmic reticulum resident proteome (AID 1508629; active = well fitted curve in the direction sought with a large enough effect; an effect the other way counts as inactive or inconclusive;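 also: compound exposure about 46 h in total before the viability read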); conditions: cell viability counter-screen, 100 nM thapsigargin for final 4 h
Description: Assay Provider: Brandon K. Harvey Ph.D.
National Institute on Drug Abuse, National Institutes of Health, Baltimore, MD
Endoplasmic reticulum (ER) dysregulation is associated with human pathologies including neurodegenerative, cardiovascular, muscular, and diabetic conditions. Maintenance of ER calcium is critical for functions of the ER and its depletion can lead to loss of ER resident proteins, in a process termed exodosis. Therapeutic compounds capable of attenuating the redistribution of ER proteins under pathological conditions may slow or stop disease progression. To identify such compounds, we performed a quantitative high-throughput screen (qHTS) using the SERCaMP assay, which monitors secretion of ER resident proteins triggered by calcium depletion.
SERCaMP was initially developed as a reporter of ER calcium homeostasis using a Gaussia luciferase with a modified signal peptide and carboxy-terminus (GLuc-SERCaMP), modifications that confer secretion of the reporter in response to ER calcium depletion (Henderson et al., 2014). The assay was used to screen 9,501 compounds, including a collection of drugs approved by the FDA (US), EMA (EU), NHI (Japan), and HC (Canada) regulatory agencies (Huang et al., 2011). Since the SERCaMP reporter reflects the exodosis phenomenon (Trychta et al., 2018a), compounds identified in the screen have the potential to prevent exodosis by different mechanisms such as stabilizing ER calcium or augmenting ERS retrieval.
1. Henderson, M.J., Wires, E.S., Trychta, K.A., Richie, C.T., and Harvey, B.K. (2014). SERCaMP: a carboxy-terminal protein modification that enables monitoring of ER calcium homeostasis. Mol Biol Cell 25, 2828-2839.
2. Huang, R., Southall, N., Wang, Y., Yasgar, A., Shinn, P., Jadhav, A., Nguyen, D.T., and Austin, C.P. (2011). The NCGC pharmaceutical collection: a comprehensive resource of clinically approved drugs enabling repurposing and chemical genomics. Sci Transl Med 3, 80ps16.
3. Trychta, K.A., Back, S., Henderson, M.J., and Harvey, B.K. (2018a). KDEL Receptors Are Differentially Regulated to Maintain the ER Proteome under Calcium Deficiency. Cell Rep 25, 1829-1840 e1826.
SEQUENCE No. (1, 2, 3, etc.); […] (e.g., Cells, Incubation, Reagent, etc.); VALUE and DESCRIPTION.
1; Reagent; 5 uL; 1000 SH-SY5Y cells per wells
3; Compound; 23 nL; Control inhibitor / compound library
5; Reagent; 100 nM; Thapsigargin
7; Reagent; 5 uL; CellTiter-Glo (Promega)
8; Time; 10 min; room temperature
9; Detection; Luminescence; ViewLux imaging system
NOTES (numbers refer to sequence above)
1; SH-SY5Y human neuroblastoma cells stably expressing GLuc-SERCaMP (SH-SY5Y-GLuc-ASARTDL) cells were seeded in 1,536 well white tissue culture treated plates (Corning, Cat# 7464) in DMEM-high glucose-sodium pyruvate (ThermoFisher Scientific, Cat #10569) supplemented with 10% bovine growth serum (Hyclone), 10 U/ml penicillin (Gibco), 10 ug/ml streptomycin (Gibco), and 20 mM HEPES.
2; Assay plates were incubated for 5 hr at 37C in a humidified incubator containing 5% CO2.
3; qHTS libraries (23 nl, final concentrations of 1.53 uM, 7.67 uM, 38.3 uM) or controls (neutral control: DMSO, positive control: dantrolene) were added using a Kalypsis pin-tool Robotic System equipped with 1536 pinheads.
4; Cells were then incubated for 42 hours at 37C, 5% CO2. […]
7; Cell viability was measured using the CellTiter-Glo Luminescent Cell Viability Assay (Promega). […]
9; Luminescence was measured using a ViewLux CCD imaging system (Perkin Elmer) equipped with clear filters.

[2] = Primary qHTS for inhibitors of nuclear receptor binding SET domain protein 2 (NSD2) in an isogenic RCH-ACV NSD2 p.E1099K mutant (9B) (AID 1645876; active = well fitted curve in the direction sought with a large enough effect; an effect the other way counts as inactive or inconclusive; also: nearly all actives have a fitted effect of over 70% in size); conditions: RCH-ACV NSD2 E1099K (9B) viability, CellTiter-Glo, 72 h; series mostly up to 44.9 µM
[3] = Primary qHTS for small molecule stabilizers of the endoplasmic reticulum resident proteome: Secreted ER Calcium Modulated Protein (SERCaMP) assay (AID 1508630; active = well fitted curve in the direction sought with a large enough effect; an effect the other way counts as inactive or inconclusive); conditions: SH-SY5Y GLuc-SERCaMP (Gaussia luciferase released on ER calcium loss) secretion, thapsigargin, luminescence; series mostly up to 38.4 µM
Outline: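 GLuc-SERCaMP-expressing SH-SY5Y cells, pretreated 16 h with compound, are challenged with thapsigargin to empty ER calcium stores; after 4 h, coelenterazine is added directly to the medium and luminescence is imaged.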

[4] = A High-Content qHTS Against Drug Library for the Identification of Small Molecules that Inhibit DYT1 Early Onset Primary Dystonia-Associated Cell Pathology (AID 1645839; calls by dose curve; also: potency is read from the fitted curve at half-maximal effect); conditions: HEK293 Flp-In EGFP-delE TorsinA, punctate imaging, 48 h; series mostly up to 46.1 µM
Outline: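 Readout: %pathology, the punctate EGFP-TorsinA distribution from imaging, as the primary channel and cell count as the toxicity counterscreen. HEK293 Flp-In cells expressing delE TorsinA were induced with tetracycline and treated with compound for 48 h.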

[5] = target: Cytochrome P450 2D6 (Homo sapiens) (UniProt P10635); experiment: Cytochrome P450 family 2 subfamily D member 6 (CYP2D6) small molecule antagonists: luciferase biochemical (cell-free) qHTS assay (AID 1645840); conditions: P450-Glo CYP2D6 enzyme, luciferin luminescence, 1 h; series mostly up to 57.4 µM; also: nearly all actives have a fitted effect of over 55% in size; also: potency is read from the fitted curve at half-maximal effect
Chain of Cytochrome P450 2D6 (Homo sapiens) (P10635 whole entry, looked up): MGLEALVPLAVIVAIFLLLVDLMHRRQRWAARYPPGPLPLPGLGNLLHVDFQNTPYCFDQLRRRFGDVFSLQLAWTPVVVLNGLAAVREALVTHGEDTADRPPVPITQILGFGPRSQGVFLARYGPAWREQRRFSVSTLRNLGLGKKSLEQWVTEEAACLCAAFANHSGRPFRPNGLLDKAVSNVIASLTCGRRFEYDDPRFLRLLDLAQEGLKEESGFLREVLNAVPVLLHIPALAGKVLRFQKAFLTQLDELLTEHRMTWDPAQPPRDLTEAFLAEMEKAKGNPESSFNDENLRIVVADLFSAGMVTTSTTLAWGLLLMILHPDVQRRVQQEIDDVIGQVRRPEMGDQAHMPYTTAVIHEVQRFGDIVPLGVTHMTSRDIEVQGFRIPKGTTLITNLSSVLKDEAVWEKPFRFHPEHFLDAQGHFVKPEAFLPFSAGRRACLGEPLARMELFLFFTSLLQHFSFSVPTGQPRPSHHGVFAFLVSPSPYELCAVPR
Outline: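 P450-Glo luminescent screen: recombinant CYP2D6 enzyme–proluciferin substrate mix preincubated with compound 10 min at room temperature, then NADPH regeneration added for 1 h at room temperature. Detection reagent added for 20 min; luciferin light read as relative luminescence units.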

[6] = target: Cytochrome P450 2C9 (Homo sapiens) (UniProt P11712); experiment: Cytochrome P450 family 2 subfamily C member 9 (CYP2C9) small molecule antagonists: luciferase biochemical (cell-free) qHTS assay (AID 1645842); conditions: P450-Glo CYP2C9 enzyme assay, luciferin luminescence; series mostly up to 57.4 µM; also: nearly all actives have a fitted effect of over 55% in size; also: potency is read from the fitted curve at half-maximal effect
Chain of Cytochrome P450 2C9 (Homo sapiens) (P11712 whole entry, looked up): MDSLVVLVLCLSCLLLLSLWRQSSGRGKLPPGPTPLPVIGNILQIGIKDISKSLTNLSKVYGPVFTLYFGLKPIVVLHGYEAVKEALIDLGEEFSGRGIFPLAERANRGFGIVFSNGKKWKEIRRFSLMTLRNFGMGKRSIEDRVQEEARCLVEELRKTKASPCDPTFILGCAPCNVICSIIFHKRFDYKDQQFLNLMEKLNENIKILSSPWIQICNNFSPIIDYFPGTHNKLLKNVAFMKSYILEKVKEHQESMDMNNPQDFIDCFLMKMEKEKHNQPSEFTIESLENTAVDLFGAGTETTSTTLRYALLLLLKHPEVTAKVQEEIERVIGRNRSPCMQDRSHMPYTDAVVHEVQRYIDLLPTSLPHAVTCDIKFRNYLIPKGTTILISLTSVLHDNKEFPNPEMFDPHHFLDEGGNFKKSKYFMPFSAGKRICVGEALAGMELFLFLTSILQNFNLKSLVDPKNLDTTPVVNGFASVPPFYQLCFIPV
Outline: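 Luminescence, after 20 min with luciferin detection reagent, reflected CYP2C9 turnover during a 1 h NADPH-driven reaction at 37C. Enzyme-substrate mix contained 0.4% bovine serum albumin and was preincubated with compound 10 min at room temperature.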

[7] = target: Cytochrome P450 3A4 (Homo sapiens) (UniProt P08684); experiment: Cytochrome P450 family 3 subfamily A member 4 (CYP3A4) small molecule antagonists: luciferase qHTS assay (AID 1645841); conditions: P450-Glo CYP3A4 enzyme assay, luciferin luminescence; series mostly up to 57.4 µM; also: nearly all actives have a fitted effect of over 45% in size
Chain of Cytochrome P450 3A4 (Homo sapiens) (P08684 whole entry, looked up): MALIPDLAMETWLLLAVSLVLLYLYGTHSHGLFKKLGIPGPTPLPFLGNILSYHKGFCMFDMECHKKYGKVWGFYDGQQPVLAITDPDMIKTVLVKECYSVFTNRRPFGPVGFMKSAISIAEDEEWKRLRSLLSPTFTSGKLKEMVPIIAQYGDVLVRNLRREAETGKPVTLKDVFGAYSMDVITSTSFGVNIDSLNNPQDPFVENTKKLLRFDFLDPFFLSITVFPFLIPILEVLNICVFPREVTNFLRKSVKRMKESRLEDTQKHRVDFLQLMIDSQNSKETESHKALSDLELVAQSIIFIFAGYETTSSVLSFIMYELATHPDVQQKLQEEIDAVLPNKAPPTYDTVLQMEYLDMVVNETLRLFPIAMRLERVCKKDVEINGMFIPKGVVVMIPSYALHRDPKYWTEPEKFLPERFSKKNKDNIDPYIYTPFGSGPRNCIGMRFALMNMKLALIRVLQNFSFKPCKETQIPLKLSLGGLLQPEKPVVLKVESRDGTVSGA
Outline: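 P450-Glo CYP3A4 enzyme with proluciferin substrate was preincubated with DMSO-dissolved compounds for 10 min at room temperature. NADPH regeneration solution started a 1 h reaction. Detection reagent stopped it, and luminescence was read after 20 min.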

[8] = Primary qHTS for inhibitors of nuclear receptor binding SET domain protein 2 (NSD2) in an RCH-ACV wild type WT cells (2C) (AID 1645877; active = well fitted curve in the direction sought with a large enough effect; an effect the other way counts as inactive or inconclusive; also: nearly all actives have a fitted effect of over 70% in size); conditions: RCH-ACV (leukaemia line) NSD2 WT (2C) viability, CellTiter-Glo, 72 h; series mostly up to 44.9 µM

CN1CCC(OC(c2ccccc2)c2ccccc2)CC1
max response [1]: 7.61% | Potency [2]: inactive

CCC1NC(=O)c2cc(S(N)(=O)=O)c(Cl)cc2N1 (stereo not given)
Potency [3]: inactive | Potency [4]: inactive

CC[N+](C)(CC)CCOC(=O)C(O)(c1ccccc1)C1CCCCC1 (stereo not given)
Potency [3]: inactive | Potency [4]: inactive | Potency [5]: 776 nM (active) | Potency [6]: inactive | Potency [2]: inactive

Nc1nc(-c2ccccc2)c(Br)c(=O)[nH]1
Potency [3]: inactive | Potency [4]: inactive | Potency [5]: inactive | Potency [7]: inactive | Potency [6]: inactive | Potency [2]: inactive

CC(C)[N+](C)(C)CC(O)COc1cccc2ccccc12 (stereo not given)
Potency [3]: inactive | Potency [4]: inactive | Potency [5]: 6920 nM (active) | Potency [6]: inactive

CO[C@]12C[C@@H](COC(=O)c3cncc(Br)c3)CN(C)[C@@H]1Cc1cn(C)c3cccc2c13
Potency [3]: inactive | Potency [4]: inactive | Potency [5]: 15.5 nM (active) | Potency [6]: inactive

CCOC(=O)Nc1ccc2c(c1)N(C(=O)CCN1CCOCC1)c1ccccc1S2
Potency [3]: inactive | Potency [4]: inactive

COc1cc(O)c(C(=O)c2ccccc2)cc1S(=O)(=O)O
Potency [3]: inactive | Potency [4]: inactive | Potency [5]: inactive | Potency [6]: inactive

C#C[C@]1(O)CC[C@H]2[C@@H]3CCC4=Cc5oncc5C[C@]4(C)[C@H]3CC[C@@]21C
Potency [3]: inactive

CCN1/C(=C/C=C/c2sc3ccccc3[n+]2CC)Sc2ccccc21
Potency [3]: inactive | Potency [4]: 11200 nM (active) | Potency [5]: 2130 nM (active) | Potency [6]: 9520 nM (active)

CCc1cc(Cl)c(OC)c(C(=O)NC[C@@H]2CCCN2CC)c1O
Potency [3]: inactive | Potency [4]: inactive | Potency [5]: 219 nM (active) | Potency [6]: inactive

CCN1CCCC(OC(=O)C(c2ccccc2)c2ccccc2)C1 (stereo not given)
Potency [3]: inactive | Potency [4]: inactive | Potency [5]: 1380 nM (active) | Potency [6]: inactive

C=CCN1CCc2nc(N)sc2CC1
max response [1]: -7.52% | Potency [3]: inactive | Potency [4]: inactive | Potency [5]: inactive | Potency [6]: inactive | Potency [2]: inactive | Potency [8]: inactive

Cc1cc(CC(=O)O)c(C)n1-c1ccc(Cl)cc1
Potency [3]: inactive | Potency [4]: inactive | Potency [5]: inactive

CCCCC(CC)CN1CN(CC(CC)CCCC)CC(C)(N)C1 (stereo not given)
Potency [3]: inactive | Potency [4]: inactive | Potency [5]: 219 nM (active) | Potency [6]: inactive

NC(=O)c1ccccc1O
Potency [3]: inactive | Potency [4]: inactive | Potency [5]: inactive | Potency [6]: inactive

CCCN(CCc1cccs1)[C@H]1CCc2c(O)cccc2C1
Potency [3]: inactive | Potency [4]: inactive | Potency [5]: 169 nM (active) and 195 nM (active) | Potency [6]: inactive

CC(C)Cc1ccc(CC(=O)O)cc1
Potency [3]: inactive | Potency [4]: inactive | Potency [5]: inactive | Potency [6]: inactive

c1ccc(-c2nc[nH]c2-c2ccccc2)cc1
Potency [3]: inactive | Potency [4]: inactive

CN1CCN(c2c(F)cc3c(=O)c(C(=O)O)cn4c3c2SCC4)CC1
Potency [3]: inactive | Potency [4]: inactive | Potency [5]: inactive | Potency [6]: inactive

Cc1cn([C@H]2C[C@H](F)[C@@H](CO)O2)c(=O)[nH]c1=O
Potency [3]: inactive | Potency [4]: inactive | Potency [5]: inactive | Potency [7]: inactive | Potency [6]: inactive | Potency [2]: inactive
